Our source for the growth inhibition, inhibition and outcome values is PubChem BioAssay.

Unmarked numbers belong to inactive results. For some of these results: Potency and affinity values are given separately. Calls of active or inactive are those of the source. Unless noted, the rule behind the calls is not given here.

Test [1] in a line: antimalarial activity against Dd2 strain (AID 2302;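 active = growth inhibition above 50% at the single 2 µM test dose, taken to imply half-maximal potency below 2 µM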;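 note: 0% = DMSO untreated growth and 100% = chloroquine plus artemisinin killed control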). The following applies: P. falciparum Dd2 in RBCs, LDH growth readout, 72 h; at 2 µM; active compounds read high.
A short description of test [2]: human hepatoma cell viability loss – ATP luminescence, cytotoxicity control for P. falciparum antimalarial project, primary screen (AID 2303;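 active = inhibition above 50%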;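 note: 0% = DMSO wells and 100% = digitonin-killed cells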). The following applies: HepG2 viability, 24-48 h, at 10 µM, active compounds read high.
In test [3] the target is L-lactate dehydrogenase (Plasmodium falciparum (isolate CDC / Honduras)) (UniProt Q27743). Kind of test: PfLDH activity inhibition – cell lysate, 3D7 strain, counter-screen for P. falciparum growth inhibition project (AID 2304).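 Note: 0% = vehicle and 100% = reference inhibitor.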 To be noted: P. falciparum 3D7 crude extract, LDH APAD/NBT absorbance; at 2 µM; active compounds read high. (Counterscreens check selectivity or assay interference.)

The nature of test [4]: inhibition of 3D7 malaria parasite growth – strain 3D7 (AID 2306).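 Note: 0% = DMSO wells and 100% = chloroquine plus artemisinin control wells.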 To be noted: P. falciparum 3D7 erythrocytic growth, LDH absorbance, 72 h; at 2 µM; active compounds read high.
The target in test [5] is Calcium-dependent protein kinase 1 (Plasmodium falciparum (isolate 3D7)) (UniProt P62344). Kind of test: PfCDPK1 kinase inhibitors, biochemical, TCAMS library (AID 1159585; cut-off not given, nearly all actives have IC50 up to about 0.98 µM;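 note: inhibitors leave more ATP so luminescence rises with inhibition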). The following applies: recombinant PfCDPK1, Kinase-Glo ATP depletion luminescence. Background: Kinase-Glo measures the ATP left after a reaction by luminescence.
In test [6] the target is Plasmodium falciparum protein kinase 6 (PK6, PF3D7_1337100) (UniProt Q8IDW1). The test can be described thus: PfPK6 kinase inhibitors, biochemical, TCAMS library (AID 1159586). To be noted: recombinant PfPK6, Kinase-Glo ATP depletion luminescence.
Test [7] addresses Protein kinase 7 (PK7), Plasmodium falciparum 3D7 (PF3D7_0213400) (UniProt Q7YTF7). The test can be described thus: inhibition of Plasmodium PK7 catalytic activity – biochemical, TCAMS antimalarial set, Kinase-Glo luminescence (AID 1159587). The following applies: recombinant PfPK7, Kinase-Glo ATP depletion luminescence.
Test [8] deals with Calcium-dependent protein kinase 4 (Plasmodium falciparum (isolate 3D7)) (UniProt Q8IBS5). The test can be described thus: PfCDPK4 kinase inhibitors, biochemical, TCAMS library (AID 1159588; cut-off not given, nearly all actives have IC50 up to about 0.91 µM). To be noted: recombinant PfCDPK4, Kinase-Glo ATP depletion luminescence.
Calcium-dependent protein kinase 4 (Plasmodium falciparum (isolate 3D7)), sequence (Q8IBS5 whole entry, looked up): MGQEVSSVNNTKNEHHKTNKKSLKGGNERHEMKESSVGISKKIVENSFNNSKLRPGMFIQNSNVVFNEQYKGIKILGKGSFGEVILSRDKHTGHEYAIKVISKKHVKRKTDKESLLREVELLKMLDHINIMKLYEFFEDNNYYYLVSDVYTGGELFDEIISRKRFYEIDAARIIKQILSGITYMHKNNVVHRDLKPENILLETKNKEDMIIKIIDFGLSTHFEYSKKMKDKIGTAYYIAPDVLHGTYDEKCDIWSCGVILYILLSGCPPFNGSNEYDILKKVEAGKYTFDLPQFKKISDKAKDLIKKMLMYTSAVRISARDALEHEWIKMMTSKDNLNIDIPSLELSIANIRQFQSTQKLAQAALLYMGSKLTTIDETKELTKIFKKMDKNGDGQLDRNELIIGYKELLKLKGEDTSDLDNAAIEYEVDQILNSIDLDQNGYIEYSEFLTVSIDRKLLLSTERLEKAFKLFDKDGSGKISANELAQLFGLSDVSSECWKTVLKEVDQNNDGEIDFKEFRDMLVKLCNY

Plasmodium falciparum protein kinase 6 (PK6, PF3D7_1337100), sequence (Q8IDW1 1-305): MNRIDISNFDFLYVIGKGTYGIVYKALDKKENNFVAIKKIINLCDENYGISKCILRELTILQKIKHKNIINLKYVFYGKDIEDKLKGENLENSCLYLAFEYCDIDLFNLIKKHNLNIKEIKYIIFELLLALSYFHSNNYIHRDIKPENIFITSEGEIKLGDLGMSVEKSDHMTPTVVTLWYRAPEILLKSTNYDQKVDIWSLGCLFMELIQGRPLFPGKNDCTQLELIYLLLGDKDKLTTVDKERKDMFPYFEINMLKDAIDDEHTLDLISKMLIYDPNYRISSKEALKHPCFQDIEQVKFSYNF
Protein kinase 7 (PK7), Plasmodium falciparum 3D7 (PF3D7_0213400), sequence (Q7YTF7 1-343): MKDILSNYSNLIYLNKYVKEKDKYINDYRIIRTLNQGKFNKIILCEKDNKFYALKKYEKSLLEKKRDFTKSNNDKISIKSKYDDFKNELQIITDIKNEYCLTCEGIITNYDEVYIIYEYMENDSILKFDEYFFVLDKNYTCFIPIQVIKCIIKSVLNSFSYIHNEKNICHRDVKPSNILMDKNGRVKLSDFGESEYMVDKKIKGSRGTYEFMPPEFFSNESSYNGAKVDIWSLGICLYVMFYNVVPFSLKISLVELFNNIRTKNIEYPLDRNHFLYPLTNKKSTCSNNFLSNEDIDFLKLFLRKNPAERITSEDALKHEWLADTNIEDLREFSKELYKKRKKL
Calcium-dependent protein kinase 1 (Plasmodium falciparum (isolate 3D7)), sequence (P62344 whole entry, looked up): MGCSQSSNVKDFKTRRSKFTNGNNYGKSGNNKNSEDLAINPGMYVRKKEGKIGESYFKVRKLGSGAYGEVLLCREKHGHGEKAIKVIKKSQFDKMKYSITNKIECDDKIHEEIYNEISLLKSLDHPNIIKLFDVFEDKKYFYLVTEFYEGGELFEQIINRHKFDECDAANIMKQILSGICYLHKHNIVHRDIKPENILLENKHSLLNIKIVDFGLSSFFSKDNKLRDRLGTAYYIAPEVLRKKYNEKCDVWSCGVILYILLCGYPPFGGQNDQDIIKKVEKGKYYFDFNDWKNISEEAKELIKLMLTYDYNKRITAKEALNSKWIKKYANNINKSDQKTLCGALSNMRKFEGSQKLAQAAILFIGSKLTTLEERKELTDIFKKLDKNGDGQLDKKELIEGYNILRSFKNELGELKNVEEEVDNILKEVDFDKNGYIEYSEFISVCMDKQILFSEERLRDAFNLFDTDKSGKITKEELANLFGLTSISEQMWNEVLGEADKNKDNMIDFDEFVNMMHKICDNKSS
L-lactate dehydrogenase (Plasmodium falciparum (isolate CDC / Honduras)), sequence (Q27743 whole entry, looked up): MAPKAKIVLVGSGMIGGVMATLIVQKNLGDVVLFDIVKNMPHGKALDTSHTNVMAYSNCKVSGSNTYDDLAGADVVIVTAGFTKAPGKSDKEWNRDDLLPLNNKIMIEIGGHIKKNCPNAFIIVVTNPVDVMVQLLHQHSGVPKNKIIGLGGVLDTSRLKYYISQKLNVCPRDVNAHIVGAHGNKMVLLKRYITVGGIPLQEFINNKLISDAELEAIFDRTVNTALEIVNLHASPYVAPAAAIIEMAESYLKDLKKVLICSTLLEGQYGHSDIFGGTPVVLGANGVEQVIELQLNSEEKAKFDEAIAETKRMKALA

A word on the inhibition: it is the drop in the measured response relative to a control, in per cent. For `CCOC(=O)c1ccc(NC(=O)N[C@@H](Cc2ccccc2)C(=O)NC2CCN(Cc3ccc(O)cc3)C2)cc1` (stereo not given in full), the growth inhibition in test [1] was 2%; in test [4], 95% (active). Besides, the inhibition in test [2] was 7%; in test [3] it was -6%. In addition, the result in test [5], in test [6], in test [7] and in test [8] was inactive.

Take `CCc1nc2nc(C)cc(Nc3cc(C)cc(C)c3)n2n1`: the growth inhibition in test [1] and in test [4] was 96% (active) in each case. For the same molecule, the inhibition in test [2] was 21%; in test [3] it was 7%. Also, the result in test [5], in test [6], in test [7] and in test [8] was inactive.

With `CC(C)(C)OC(=O)NCC(=O)N(Cc1ccccc1)Cc1ccccc1`, the figures for the growth inhibition in test [1] and in test [4] were 93% (active) and 97% (active), respectively. Also, the inhibition in test [2] was -10%; in test [3], 2%. For the same molecule, the result in test [5], in test [6], in test [7] and in test [8] was inactive.

As to `COc1ccc2nccc([C@@H](O)CN3CCC(NCc4cc5oc(=O)[nH]c5cc4Cl)CC3)c2c1`, the growth inhibition in test [1] was 91% (active); in test [4], 101% (active). Further, the inhibition in test [2] is 1%; in test [3], -2%. In addition, the result in test [5], in test [6], in test [7] and in test [8] was inactive.

With `CC(=O)Nc1ccc2[nH]cc(C3CCN(CC4CCC(NC(=O)/C=C/c5ccc(Cl)c(Cl)c5)CC4)CC3)c2n1` (stereo not given), the growth inhibition in test [1] is 79% (active); in test [4], 101% (active). For the same molecule, the results for the inhibition in test [2] and in test [3] were 17% and -1%, respectively. The outcome in test [5], in test [6], in test [7] and in test [8] was inactive.

With `CC(C)(Oc1c(C2CCN(CCCCNC(=O)c3ccc(-c4ccc(Cl)cc4)cc3)CC2)ccc2c1CCCC2)C(N)=O`, the growth inhibition in test [1] is 5%; in test [4], 93% (active). The inhibition in test [2] was 100% (active); in test [3] it was 1%. Also, the result in test [5], in test [6], in test [7] and in test [8] was inactive.

`COc1ccc2nccc([C@@H](O)CN3CCC(NC(=O)c4ccc(C5(C(F)(F)F)N=N5)cc4)CC3)c2c1`: the growth inhibition in test [1] was 41%; in test [4] it was 97% (active). Besides, the inhibition was 8% in test [2] and -8% in test [3]. Besides, the result in test [5], in test [6], in test [7] and in test [8] was inactive.

Regarding `CC(C)CC(C)NC(=O)C1Cc2c([nH]c3cc(Cl)ccc23)C2(CCN(CCc3ccccc3)CC2)N1` (stereo not given), the growth inhibition in test [1] is 65% (active); in test [4] it was 95% (active). In addition, the inhibition was 15% in test [2] and -1% in test [3]. Besides, the outcome in test [5], in test [6], in test [7] and in test [8] was inactive.

On to `COc1cc2c(cc1OC)CN(c1cc(N)c3cc(OC)c(OC)cc3n1)CC2`, for which the growth inhibition in test [1] was 99% (active); in test [4], 100% (active). Further, the inhibition in test [2] is 23%; in test [3], -3%. Besides, the outcome in test [5], in test [6], in test [7] and in test [8] was inactive.

Regarding `C[C@@H](CC1CCCCC1)OC(=O)N(C)[C@@H]1CCN(C#N)C1`, the growth inhibition in test [1] is 96% (active); in test [4] it was 95% (active). The inhibition in test [2] was 5%; in test [3], 3%. Also, the result in test [5], in test [6], in test [7] and in test [8] was inactive.

Turning to `O=C(C1CCN(C(c2ccccc2)c2ccc(Cl)c(Cl)c2)CC1)N1CC=CC1` (stereo not given), the figures for the growth inhibition in test [1] and in test [4] were 84% (active) and 89% (active), respectively. For the same molecule, the results for the inhibition in test [2] and in test [3] were 1% and 7%, respectively. In addition, the outcome in test [5], in test [6], in test [7] and in test [8] was inactive.

As to `Cc1cc(F)ccc1-c1nc(N(C)CCN(C)C(=O)N(C)c2ccccc2)nc2c1ccc(=O)n2-c1c(F)cccc1F`, the growth inhibition in test [1] was 77% (active); in test [4], 87% (active). Moreover, the figures for the inhibition in test [2] and in test [3] were -1% and 2%, respectively. Besides, the outcome in test [5], in test [6], in test [7] and in test [8] was inactive.

For the molecule `Cc1cc(NCCCCCCNc2cc(C)nc3c(C)cccc23)c2cccc(C)c2n1`, the growth inhibition in test [1] was 9%; in test [4] it was 100% (active). For the same molecule, the inhibition was 23% in test [2] and -2% in test [3]. Moreover, the outcome in test [5], in test [6], in test [7] and in test [8] was inactive.

Regarding `CCN(CC)c1nc(N)c2c(N)nc3c(c2c1C#N)C(=O)CN3Cc1ccccc1`, the growth inhibition in test [1] and in test [4] was 96% (active) in each case. In addition, the inhibition was 26% in test [2] and -3% in test [3]. The outcome in test [5], in test [6], in test [7] and in test [8] was inactive.

As to `O=C(Nc1ccc2c(c1)CN(Cc1ccc(N3CCCC3)o1)CCC2)c1cncs1`, the values for the growth inhibition in test [1] and in test [4] were 37% and 84% (active), respectively. Also, the results for the inhibition in test [2] and in test [3] were 15% and -2%, respectively. Besides, the result in test [5], in test [6], in test [7] and in test [8] was inactive.

Turning to `N#Cc1ccc2c(c1)CN(CCC1CCC(NC(=O)c3cc4cc(OC(F)(F)F)ccc4[nH]3)CC1)CC2` (stereo not given), the growth inhibition is 19% in test [1] and 101% (active) in test [4]. For the same molecule, the inhibition in test [2] and in test [3] was 4% throughout. For the same molecule, the result in test [5], in test [6], in test [7] and in test [8] was inactive.

As for `Cc1cc(=O)[nH]c(-n2nc(C)cc2NC(=O)C2(c3ccc(Cl)cc3)CCCC2)n1`, the growth inhibition in test [1] is 97% (active); in test [4], 96% (active). Moreover, the inhibition was 30% in test [2] and 5% in test [3]. The outcome in test [5], in test [6], in test [7] and in test [8] was inactive.

Take `Cc1ccc2nc(C)cc(NN=Cc3cccc([N+](=O)[O-])c3)c2c1`: the growth inhibition is 99% (active) in test [1] and 102% (active) in test [4]. Moreover, the inhibition in test [2] was 0%; in test [3], 1%. Also, the result in test [5], in test [6], in test [7] and in test [8] was inactive.

On to `O=C(Nc1cccc(CN2CCCN(Cc3ccccc3)CC2)c1)c1cc2ccccc2s1`, for which the growth inhibition was 28% in test [1] and 87% (active) in test [4]. The figures for the inhibition in test [2] and in test [3] were 41% and 1%, respectively. Also, the outcome in test [5], in test [6], in test [7] and in test [8] was inactive.

Consider `COc1ccc(C2NCCc3c2[nH]c2ccccc32)cc1CN1CCN(c2ccc(F)cc2)CC1` (stereo not given), for which the growth inhibition in test [1] was 56% (active); in test [4], 97% (active). The inhibition was 37% in test [2] and -1% in test [3]. The result in test [5], in test [6], in test [7] and in test [8] was inactive.
